# From PubChem BioAssay (NCI)
# The panel holds about 79,000 compounds, 15% with a hit somewhere; the sample as a whole holds those more often. Unmarked numbers belong to inactive results. The source made the active and inactive calls. Cut-off read from the data, not from the text of the source: active = growth inhibition above about 70%; inactive = the rest.
# Assay: NCI Yeast Anticancer Drug Screen. Data for the cln2 rad14 strain (AID 165);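 note: 0% = growth equal to vehicle treated cultures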
# Details: S. cerevisiae cln2 rad14 strain, at 50.0 µM, hits give high values
# Method: Growth inhibition of yeast strains with defined genetic alterations is measured as a screen for potential anti-cancer activity. Selected strains with alterations in DNA damage repair or cell cycle control were exposed to compounds and growth inhibition was measured relative to vehicle treated controls. The strain used in this assay is cln2 rad14
row,Compound,growth inhibition
1,O=[N+]([O-])c1ccc(-c2noc(-c3cccs3)n2)cc1,15%
2,CC1(O)OC(COc2ccc(Cl)cc2)COC1O (stereo not given),8.55%
3,COc1ccc(Oc2c(I)cc(CC(NC(C)=O)C(=O)O)cc2I)cc1 (stereo not given),51.5%
4,CO[C@H]1C[C@@H]2CC[C@@H](C)[C@@](O)(O2)C(=O)C(=O)N2CCCC[C@H]2C(=O)O[C@H]([C@H](C)C[C@@H]2CC[C@@H](O)[C@H](OC)C2)CC(=O)[C@H](C)C=C(C)[C@@H](O)[C@@H](OC)C(=O)[C@H](C)C[C@H](C)/C=C/C=C/C=C1C,85.2% (active)
5,COC(=O)c1cccc(Br)c1,-29.5%
6,Cc1ncc(C#N)c(N)n1,-7.1%
7,NC(=S)N/N=C/c1ccc(N)cc1,-1.35%
8,N/N=C(/Cc1ccccc1)NNC(N)=S,-4.2%
9,Nc1nc2c(c(-c3nc(N)nc4c3CCc3ccccc3-4)n1)CCc1ccccc1-2,3.05%
10,CC(O)COc1ccc(-c2ccccc2)cc1 (stereo not given),15.9%
11,COc1cc(/C=N\Nc2ccccc2)ccc1OC(=O)c1ccccc1,23.9%
12,c1cc[n+](C2c3ccccc3C([n+]3ccccc3)c3ccccc32)cc1 (stereo not given),-23.9%
13,COc1cccc(Sc2ccc([N+](=O)[O-])c3no[n+]([O-])c23)c1,83.3% (active)
14,CC(=O)Nc1ccc(NC(C)=O)c2c1C(=O)c1ccccc1C2=O,2.15%
15,CCOC(=O)c1[nH]c(C)c(C(C)=O)c1C,-10.5%
16,CCCCC/C=N/Nc1nc(C)cc(=O)[nH]1,15.7%
17,N#Cc1ccc(NC(=O)Nc2cccc(C#N)c2)cc1,-15.1%
18,C=C[Si](OC(C)=O)(OC(C)=O)OC(C)=O,14.7%
19,O=[N+]([O-])c1ccc(N=Nc2ccccc2)cc1,21.2%
20,COc1cc2c(cc1O)CC[C@@H]1C2CC[C@@]2(C)C1CC[C@@H]2O (stereo not given in full),-26.6%

row,Compound,growth inhibition
1,Cc1cc(OCCO)cc(C)c1Cl,2.35%
2,OCCN1CCOCC1,24.9%
3,COc1ccc(C2(O)CCCCC2)cc1,6.45%
4,C=CC(O)CCC (stereo not given),1.3%
5,Cc1ccc(C(=O)c2ccccc2)c(C)c1,-10.4%
6,S=c1[nH]ccn1-c1ccccc1Cl,-29.1%
7,CSc1[nH]c(=O)ncc1F,-4.15%
8,OCC(O)C(O)C(O)C(O)/C=N/O (stereo not given),-6.7%
9,O=C(O)CCCc1ccccc1,-7.65%
10,O=[N+]([O-])c1ccccc1N=Nc1ccc(O)cc1O,-23.4%
11,CC1(C(N)=O)CCC(C(=O)O)C1(C)C (stereo not given),-29.9%
12,CCOC(=O)c1coc(C(=O)OCC)c1C(=O)OCC,-3.05%
13,CC(=O)Cc1ccc(-c2ccccc2)cc1,-25.4%
14,O=C(O)c1ccccc1NCc1ccco1,7.85%
15,Cc1ccc(C)n1-c1ccsc1C(=O)NNC(=O)C(Cl)Cl,21.1%
16,O=C1N(C[P+](c2ccccc2)(c2ccccc2)c2ccccc2)CCCN1C[P+](c1ccccc1)(c1ccccc1)c1ccccc1,14.9%
17,NC(=O)NC(=O)c1ccc(Cl)cc1,29.1%
18,C=CCCCCCCCCCOC(C)=O,-9.5%
19,Clc1ccc(-c2nnc(-c3cccc4ccccc34)o2)cc1,0.15%
20,N#CC(=Nc1cccc(F)c1)C1=C(O)c2ccccc2C1=O,27.6%
